Assay results as given in PubChem BioAssay (NCI).
Compounds without any hit were thinned out: in the full panel of roughly 83,000, 20% have a hit.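 Plates (96-well) were seeded with cells, treated with compound at one concentration, and incubated for 48 hours before percent growth was determined.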 Calls of active or inactive are those of the source. Rule for the calls: active = growth percent below 10; inactive = the rest.

What was measured:
Experiment in all cases: NCI-60 one-dose screen, 48 h (100 = growth as untreated, 0 = no growth, -100 = all killed)
Conditions in all cases: 10 µM unless noted
HCT-15 colon = system: HCT-15 colon
HT29 colon = system: HT29 colon
SNB-75 CNS = system: SNB-75 CNS
SNB-19 CNS = system: SNB-19 CNS
U251 CNS = system: U251 CNS
PC-3 prostate = system: PC-3 prostate
SK-MEL-5 melanoma = system: SK-MEL-5 melanoma
UACC-62 melanoma = system: UACC-62 melanoma
LOX IMVI melanoma = system: LOX IMVI melanoma
SK-MEL-28 melanoma = system: SK-MEL-28 melanoma
SK-MEL-2 melanoma = system: SK-MEL-2 melanoma
EKVX NSCLC = system: EKVX NSCLC
SN12C renal = system: SN12C renal
UO-31 renal = system: UO-31 renal
TK-10 renal = system: TK-10 renal
ACHN renal = system: ACHN renal
CAKI-1 renal = system: CAKI-1 renal
A498 renal = system: A498 renal
CCRF-CEM leukemia = system: CCRF-CEM leukemia
MOLT-4 leukemia = system: MOLT-4 leukemia

Measured: growth

COc1ccc(CNc2c3ccccc3nc3ccc(OC)cc23)cc1
inactive: SNB-75 CNS 27.4% | SNB-19 CNS 22.7% | U251 CNS 16.1% | SK-MEL-5 melanoma 11.1% | UACC-62 melanoma 42.6% | SK-MEL-28 melanoma 41.3% | SK-MEL-2 melanoma 40.9% | EKVX NSCLC 24.2% | SN12C renal 20.8% | TK-10 renal 33.6% | ACHN renal 10.2% | CAKI-1 renal 19.9% | CCRF-CEM leukemia 19.4%
active: HCT-15 colon 5.34% | HT29 colon -2.9% | PC-3 prostate 5.53% | LOX IMVI melanoma -75.1% | UO-31 renal 6.24% | A498 renal -5.96% | MOLT-4 leukemia -0.147%

C=C1C(=O)O[C@H]2[C@H]1CC/C(COC(=O)NCc1cccc(OC)c1)=C\CC[C@@]1(C)O[C@@H]21
inactive: SNB-75 CNS 71.1% | SNB-19 CNS 69.9% | U251 CNS 39.4% | PC-3 prostate 40.1% | SK-MEL-5 melanoma 29.8% | UACC-62 melanoma 31.5% | SK-MEL-28 melanoma 22.5% | SK-MEL-2 melanoma 40.9% | EKVX NSCLC 54.8% | SN12C renal 31.6% | CAKI-1 renal 10.4% | A498 renal 81.1%
active: HCT-15 colon -3.38% | HT29 colon -29.9% | LOX IMVI melanoma 5.61% | UO-31 renal -9.04% | TK-10 renal -11.7% | ACHN renal 2.37% | CCRF-CEM leukemia -15% | MOLT-4 leukemia -7.57%

O=C(NO)c1ccc(CNc2cccc3nc(C4CC4)n(-c4ccccc4)c(=O)c23)cc1
inactive: HT29 colon 24.8% | SNB-75 CNS 33% | SNB-19 CNS 25.9% | SK-MEL-2 melanoma 53.7% | EKVX NSCLC 42.2% | SN12C renal 15.5% | TK-10 renal 13.6% | A498 renal 13.7%
active: HCT-15 colon 7.98% | U251 CNS -7.99% | PC-3 prostate -47% | SK-MEL-5 melanoma 2.95% | UACC-62 melanoma -22.2% | LOX IMVI melanoma -34.9% | SK-MEL-28 melanoma 9.83% | UO-31 renal 3.57% | ACHN renal 3.75% | CAKI-1 renal 7.51% | CCRF-CEM leukemia -13.3% | MOLT-4 leukemia -21.7%

CCSc1cnnc2ccccc12
inactive: HCT-15 colon 105% | HT29 colon 106% | SNB-75 CNS 89.3% | SNB-19 CNS 106% | U251 CNS 102% | PC-3 prostate 104% | SK-MEL-5 melanoma 107% | UACC-62 melanoma 102% | LOX IMVI melanoma 103% | SK-MEL-28 melanoma 107% | SK-MEL-2 melanoma 115% | EKVX NSCLC 98.9% | SN12C renal 103% | UO-31 renal 94.3% | TK-10 renal 116% | ACHN renal 95.1% | CAKI-1 renal 95.3% | A498 renal 89.3% | CCRF-CEM leukemia 97.2% | MOLT-4 leukemia 89.7%

CCN(CC)CCNC(=O)n1cc(-c2ccncc2)c(-c2cc(Cl)cc(OC)c2)n1
inactive: HCT-15 colon 86% | HT29 colon 31.3% | SNB-75 CNS 48% | SNB-19 CNS 76.5% | U251 CNS 75.4% | PC-3 prostate 79.8% | SK-MEL-5 melanoma 84.8% | UACC-62 melanoma 70.3% | LOX IMVI melanoma 78.7% | SK-MEL-28 melanoma 91.3% | SK-MEL-2 melanoma 92.3% | EKVX NSCLC 43.4% | SN12C renal 70.2% | UO-31 renal 43.8% | TK-10 renal 30.1% | ACHN renal 57.1% | CAKI-1 renal 68.1% | A498 renal 63.7% | CCRF-CEM leukemia 83.3% | MOLT-4 leukemia 82.1%

Nc1nc(NC2CC2)cc(-c2cccc(Cl)c2Cl)n1
inactive: HCT-15 colon 25% | HT29 colon 13.6% | SNB-75 CNS 39.2% | SNB-19 CNS 59.1% | U251 CNS 39.1% | PC-3 prostate 64.6% | SK-MEL-5 melanoma 46.5% | UACC-62 melanoma 36.1% | LOX IMVI melanoma 40.7% | SK-MEL-28 melanoma 68.7% | SK-MEL-2 melanoma 14.3% | EKVX NSCLC 71.9% | SN12C renal 59.6% | UO-31 renal 71.7% | TK-10 renal 87.3% | ACHN renal 75.1% | CAKI-1 renal 58.5% | A498 renal 47.7% | CCRF-CEM leukemia 62.3% | MOLT-4 leukemia 28.4%

O=C(c1ccccc1)c1cccc(C(Br)Br)c1
inactive: HCT-15 colon 73.4% | HT29 colon 63.5% | SNB-75 CNS 73.9% | SNB-19 CNS 83.6% | U251 CNS 88.9% | PC-3 prostate 91.8% | SK-MEL-5 melanoma 74% | UACC-62 melanoma 81.1% | LOX IMVI melanoma 80.6% | SK-MEL-28 melanoma 93.2% | SK-MEL-2 melanoma 74.5% | EKVX NSCLC 107% | SN12C renal 89.7% | UO-31 renal 74.1% | TK-10 renal 78.9% | ACHN renal 91% | CAKI-1 renal 78.2% | A498 renal 77.2% | CCRF-CEM leukemia 103% | MOLT-4 leukemia 81.5%
